Experimental data published in PMC7862700, “An all-to-all approach to the identification of sequence-specific readers for epigenetic DNA modifications on cytosine”.

What was measured:
Assay in all cases: DAPPL (digital affinity profiling via proximity ligation, sequencing); 10 mM Tris-HCl pH 7.5, 50 mM NaCl, 1 mM DTT, 4% glycerol, room temperature, 30 min; GST-TFs on glutathione beads, 16-mer random dsDNA library, 0.1% formaldehyde crosslink after washing; high values mean tight binding
FLI1 = biological target: T1, FLI1 (Homo sapiens, UniProt Q01543 1-452); details: protein: recombinant; tags: N-terminal GST; dsDNA, one strand shown
T1 sequence: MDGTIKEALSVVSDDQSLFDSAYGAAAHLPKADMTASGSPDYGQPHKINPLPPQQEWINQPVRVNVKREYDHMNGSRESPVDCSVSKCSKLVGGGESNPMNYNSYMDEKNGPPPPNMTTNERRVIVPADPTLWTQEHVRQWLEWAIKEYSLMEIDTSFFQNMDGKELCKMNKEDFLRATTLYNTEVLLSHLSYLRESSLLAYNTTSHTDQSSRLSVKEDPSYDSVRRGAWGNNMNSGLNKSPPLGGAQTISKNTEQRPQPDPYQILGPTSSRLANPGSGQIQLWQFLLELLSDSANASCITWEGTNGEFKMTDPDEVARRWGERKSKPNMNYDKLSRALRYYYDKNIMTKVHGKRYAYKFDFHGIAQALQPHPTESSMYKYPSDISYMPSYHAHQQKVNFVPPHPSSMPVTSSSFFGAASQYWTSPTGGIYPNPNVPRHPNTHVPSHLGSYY
Outline: (§1)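 In yeast, human transcription factors were expressed with a GST fusion, then pulled down on glutathione beads and given DNA barcodes. Pooled with a tag-only sample, they were exposed to 200 nmole of a 16-mer random double-stranded DNA library (Tris/NaCl/DTT/glycerol buffer, room temperature, 30 min), washed, crosslinked with 0.1% formaldehyde, proximity-ligated using BsaI/T4 ligase for 1 h at 37 °C, PCR-amplified and read on an Illumina NextSeq500. Each hexamer's frequency of reads for a factor, divided by the matching frequency for the tag-only sample, gives the binding signal.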

ELK1 = biological target: T2, ELK1 (Homo sapiens, UniProt P19419 1-428); details: protein: recombinant; tags: N-terminal GST; dsDNA, one strand shown
T2 sequence: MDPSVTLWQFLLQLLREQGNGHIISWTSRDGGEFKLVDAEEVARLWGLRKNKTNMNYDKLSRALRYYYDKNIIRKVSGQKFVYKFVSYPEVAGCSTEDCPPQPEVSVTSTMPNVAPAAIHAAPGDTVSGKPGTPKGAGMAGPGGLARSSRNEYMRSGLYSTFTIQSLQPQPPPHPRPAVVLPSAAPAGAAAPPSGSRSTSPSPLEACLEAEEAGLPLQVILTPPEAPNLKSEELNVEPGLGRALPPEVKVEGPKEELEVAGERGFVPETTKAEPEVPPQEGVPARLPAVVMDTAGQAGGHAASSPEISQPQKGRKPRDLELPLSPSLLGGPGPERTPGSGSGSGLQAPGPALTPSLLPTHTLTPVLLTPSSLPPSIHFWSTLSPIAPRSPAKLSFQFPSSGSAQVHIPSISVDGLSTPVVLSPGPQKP
Outline: as §1

GABPA = biological target: T3, GABPA (Homo sapiens, UniProt Q06546 1-454); details: protein: recombinant; tags: N-terminal GST; dsDNA, one strand shown
T3 sequence: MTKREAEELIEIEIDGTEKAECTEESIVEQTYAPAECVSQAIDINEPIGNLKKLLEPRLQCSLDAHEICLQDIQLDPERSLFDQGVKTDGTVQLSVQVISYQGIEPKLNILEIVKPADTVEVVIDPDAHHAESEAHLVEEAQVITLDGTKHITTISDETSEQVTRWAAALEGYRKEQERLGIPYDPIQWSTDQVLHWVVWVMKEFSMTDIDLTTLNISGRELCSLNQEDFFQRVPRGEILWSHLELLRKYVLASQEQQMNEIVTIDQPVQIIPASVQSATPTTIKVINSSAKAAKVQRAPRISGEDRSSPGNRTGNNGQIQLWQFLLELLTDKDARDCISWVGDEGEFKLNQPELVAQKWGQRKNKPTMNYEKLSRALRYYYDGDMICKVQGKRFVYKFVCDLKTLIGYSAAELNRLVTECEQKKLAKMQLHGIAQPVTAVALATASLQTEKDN
Outline: as §1

ERG = biological target: T4, ERG (Homo sapiens, UniProt P11308 1-479); details: protein: recombinant; tags: N-terminal GST; dsDNA, one strand shown
T4 sequence: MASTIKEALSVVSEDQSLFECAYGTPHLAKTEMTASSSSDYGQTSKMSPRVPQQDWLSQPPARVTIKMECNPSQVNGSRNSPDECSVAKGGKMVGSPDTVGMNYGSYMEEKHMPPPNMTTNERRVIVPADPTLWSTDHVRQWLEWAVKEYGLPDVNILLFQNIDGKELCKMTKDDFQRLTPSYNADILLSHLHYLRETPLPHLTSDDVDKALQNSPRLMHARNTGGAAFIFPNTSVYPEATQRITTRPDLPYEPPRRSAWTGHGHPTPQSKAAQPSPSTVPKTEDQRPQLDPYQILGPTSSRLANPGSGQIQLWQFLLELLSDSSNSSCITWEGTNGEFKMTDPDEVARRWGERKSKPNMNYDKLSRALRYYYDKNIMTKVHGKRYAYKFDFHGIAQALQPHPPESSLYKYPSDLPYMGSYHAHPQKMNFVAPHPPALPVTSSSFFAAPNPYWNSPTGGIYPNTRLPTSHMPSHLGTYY
Outline: as §1

ELF1 = ELF1 (Homo sapiens, UniProt P32519 1-619); details: protein: recombinant; tags: N-terminal GST; dsDNA, one strand shown
Outline: as §1

EHF = biological target: T5, EHF (Homo sapiens, UniProt Q9NZC4 1-300); details: protein: recombinant; tags: N-terminal GST; dsDNA, one strand shown
T5 sequence: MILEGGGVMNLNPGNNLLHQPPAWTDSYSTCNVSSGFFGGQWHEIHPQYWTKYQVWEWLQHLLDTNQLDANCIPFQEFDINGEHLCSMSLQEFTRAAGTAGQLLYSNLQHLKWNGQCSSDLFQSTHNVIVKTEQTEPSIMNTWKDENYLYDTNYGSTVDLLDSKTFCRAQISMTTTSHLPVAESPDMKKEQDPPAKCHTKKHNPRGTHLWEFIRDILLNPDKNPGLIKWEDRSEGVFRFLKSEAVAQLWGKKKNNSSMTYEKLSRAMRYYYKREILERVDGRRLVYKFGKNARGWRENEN
Outline: as §1

SPI1 = SPI1 (Homo sapiens, UniProt P17947 1-270); details: protein: recombinant; tags: N-terminal GST; dsDNA, one strand shown
Outline: as §1

SPIB = SPIB (Homo sapiens, UniProt Q01892 1-262); details: protein: recombinant; tags: N-terminal GST; dsDNA, one strand shown
Outline: as §1

ELK3 = biological target: T6, ELK3 (Homo sapiens, UniProt P41970 1-407); details: protein: recombinant; tags: N-terminal GST; dsDNA, one strand shown
T6 sequence: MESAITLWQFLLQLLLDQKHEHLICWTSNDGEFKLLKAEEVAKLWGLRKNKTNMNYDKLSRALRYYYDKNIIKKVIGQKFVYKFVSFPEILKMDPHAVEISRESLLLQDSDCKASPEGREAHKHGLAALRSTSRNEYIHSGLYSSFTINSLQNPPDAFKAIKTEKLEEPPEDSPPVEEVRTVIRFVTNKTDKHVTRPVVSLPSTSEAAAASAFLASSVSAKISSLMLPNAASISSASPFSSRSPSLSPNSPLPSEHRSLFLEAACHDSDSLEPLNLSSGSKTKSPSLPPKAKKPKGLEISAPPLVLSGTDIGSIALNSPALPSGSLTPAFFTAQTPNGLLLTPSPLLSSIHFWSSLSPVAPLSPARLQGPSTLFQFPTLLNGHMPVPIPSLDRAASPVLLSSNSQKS
Outline: as §1

FEV = biological target: T7, FEV (Homo sapiens, UniProt Q99581 1-238); details: protein: recombinant; tags: N-terminal GST; dsDNA, one strand shown
T7 sequence: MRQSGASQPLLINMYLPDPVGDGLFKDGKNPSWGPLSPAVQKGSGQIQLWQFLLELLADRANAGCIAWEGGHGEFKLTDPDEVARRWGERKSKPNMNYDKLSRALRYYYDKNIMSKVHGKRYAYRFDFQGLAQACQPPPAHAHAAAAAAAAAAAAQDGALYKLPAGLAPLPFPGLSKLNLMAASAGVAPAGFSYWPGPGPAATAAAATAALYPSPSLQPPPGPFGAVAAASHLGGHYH
Outline: as §1

ETV5 = ETV5 (Homo sapiens, UniProt P41161 1-510); details: protein: recombinant; tags: N-terminal GST; dsDNA, one strand shown
Outline: as §1

HSF1 = HSF1 (Homo sapiens, UniProt Q00613 1-529); details: protein: recombinant; tags: N-terminal GST; chain copies: 3; dsDNA, one strand shown
Outline: as §1

ELF4 = ELF4 (Homo sapiens, UniProt Q99607 1-663); details: protein: recombinant; tags: N-terminal GST; dsDNA, one strand shown
Outline: as §1

ELK4 = biological target: T8, ELK4 (Homo sapiens, UniProt P28324-2 1-405); details: protein: recombinant; tags: N-terminal GST; dsDNA, one strand shown
T8 sequence: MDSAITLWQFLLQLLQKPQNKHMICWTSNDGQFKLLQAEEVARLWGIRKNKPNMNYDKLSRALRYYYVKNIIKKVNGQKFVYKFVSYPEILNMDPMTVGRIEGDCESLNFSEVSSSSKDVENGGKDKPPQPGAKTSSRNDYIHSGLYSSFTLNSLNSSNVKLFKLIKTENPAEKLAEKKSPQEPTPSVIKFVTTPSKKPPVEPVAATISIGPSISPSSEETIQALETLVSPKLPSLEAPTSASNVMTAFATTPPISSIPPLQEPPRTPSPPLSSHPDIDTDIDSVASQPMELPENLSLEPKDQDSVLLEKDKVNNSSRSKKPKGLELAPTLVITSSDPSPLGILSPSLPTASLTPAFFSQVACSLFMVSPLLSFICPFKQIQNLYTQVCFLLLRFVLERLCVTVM
Outline: as §1

ELF3 = biological target: T9, ELF3 (Homo sapiens, UniProt P78545 1-371); details: protein: recombinant; tags: N-terminal GST; dsDNA, one strand shown
T9 sequence: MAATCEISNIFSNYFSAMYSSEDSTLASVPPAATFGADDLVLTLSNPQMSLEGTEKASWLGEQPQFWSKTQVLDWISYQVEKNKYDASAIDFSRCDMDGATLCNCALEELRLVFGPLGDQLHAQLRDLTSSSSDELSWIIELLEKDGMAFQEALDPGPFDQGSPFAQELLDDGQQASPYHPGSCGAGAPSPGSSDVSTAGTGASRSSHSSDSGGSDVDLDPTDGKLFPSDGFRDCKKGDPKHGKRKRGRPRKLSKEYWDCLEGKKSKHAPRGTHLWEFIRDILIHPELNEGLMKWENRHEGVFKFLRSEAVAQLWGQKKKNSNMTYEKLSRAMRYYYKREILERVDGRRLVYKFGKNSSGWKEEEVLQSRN
Outline: as §1

ETV1 = ETV1 (Homo sapiens, UniProt P50549 1-477); details: protein: recombinant; tags: N-terminal GST; dsDNA, one strand shown
Outline: as §1

Sequence of SPIB (Q01892 whole entry): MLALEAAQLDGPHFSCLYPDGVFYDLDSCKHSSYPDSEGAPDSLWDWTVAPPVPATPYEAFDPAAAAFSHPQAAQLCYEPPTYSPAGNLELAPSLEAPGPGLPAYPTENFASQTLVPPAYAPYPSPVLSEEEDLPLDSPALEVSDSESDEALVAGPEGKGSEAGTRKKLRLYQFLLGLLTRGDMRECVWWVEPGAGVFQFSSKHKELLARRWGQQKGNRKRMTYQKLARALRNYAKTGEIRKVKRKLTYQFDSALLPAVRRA
Sequence of HSF1 (Q00613 whole entry): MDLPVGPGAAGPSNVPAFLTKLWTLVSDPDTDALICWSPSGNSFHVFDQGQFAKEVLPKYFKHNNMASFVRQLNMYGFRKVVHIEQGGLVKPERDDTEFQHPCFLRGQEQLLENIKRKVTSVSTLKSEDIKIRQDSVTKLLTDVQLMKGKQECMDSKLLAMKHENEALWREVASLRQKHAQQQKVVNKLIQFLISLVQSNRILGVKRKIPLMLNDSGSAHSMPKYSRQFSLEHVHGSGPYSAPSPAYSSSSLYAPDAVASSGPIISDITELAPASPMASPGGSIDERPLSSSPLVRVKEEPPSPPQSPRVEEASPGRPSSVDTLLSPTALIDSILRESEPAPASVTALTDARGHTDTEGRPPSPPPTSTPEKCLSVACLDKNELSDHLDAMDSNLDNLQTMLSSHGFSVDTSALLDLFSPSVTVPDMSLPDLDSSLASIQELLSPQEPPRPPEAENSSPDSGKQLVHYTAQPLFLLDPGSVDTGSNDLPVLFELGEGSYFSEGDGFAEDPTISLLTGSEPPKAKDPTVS
Sequence of ELF1 (P32519 whole entry): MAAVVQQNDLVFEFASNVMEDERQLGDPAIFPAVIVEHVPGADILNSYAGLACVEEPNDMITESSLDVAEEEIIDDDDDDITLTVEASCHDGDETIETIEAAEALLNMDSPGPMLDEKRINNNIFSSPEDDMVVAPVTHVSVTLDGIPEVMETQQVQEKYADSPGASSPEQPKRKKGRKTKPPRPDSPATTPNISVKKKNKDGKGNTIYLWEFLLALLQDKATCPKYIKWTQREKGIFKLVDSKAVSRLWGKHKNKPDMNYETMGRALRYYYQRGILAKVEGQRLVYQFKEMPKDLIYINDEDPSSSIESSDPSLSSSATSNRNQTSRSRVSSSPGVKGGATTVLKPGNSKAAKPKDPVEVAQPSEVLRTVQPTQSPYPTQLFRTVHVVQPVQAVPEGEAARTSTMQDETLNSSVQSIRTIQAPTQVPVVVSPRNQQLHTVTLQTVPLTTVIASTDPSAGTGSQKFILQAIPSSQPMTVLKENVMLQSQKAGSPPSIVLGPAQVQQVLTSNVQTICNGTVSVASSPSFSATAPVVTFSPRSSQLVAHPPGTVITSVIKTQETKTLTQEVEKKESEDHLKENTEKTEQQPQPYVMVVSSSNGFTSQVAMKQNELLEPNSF
Sequence of ELF4 (Q99607 whole entry): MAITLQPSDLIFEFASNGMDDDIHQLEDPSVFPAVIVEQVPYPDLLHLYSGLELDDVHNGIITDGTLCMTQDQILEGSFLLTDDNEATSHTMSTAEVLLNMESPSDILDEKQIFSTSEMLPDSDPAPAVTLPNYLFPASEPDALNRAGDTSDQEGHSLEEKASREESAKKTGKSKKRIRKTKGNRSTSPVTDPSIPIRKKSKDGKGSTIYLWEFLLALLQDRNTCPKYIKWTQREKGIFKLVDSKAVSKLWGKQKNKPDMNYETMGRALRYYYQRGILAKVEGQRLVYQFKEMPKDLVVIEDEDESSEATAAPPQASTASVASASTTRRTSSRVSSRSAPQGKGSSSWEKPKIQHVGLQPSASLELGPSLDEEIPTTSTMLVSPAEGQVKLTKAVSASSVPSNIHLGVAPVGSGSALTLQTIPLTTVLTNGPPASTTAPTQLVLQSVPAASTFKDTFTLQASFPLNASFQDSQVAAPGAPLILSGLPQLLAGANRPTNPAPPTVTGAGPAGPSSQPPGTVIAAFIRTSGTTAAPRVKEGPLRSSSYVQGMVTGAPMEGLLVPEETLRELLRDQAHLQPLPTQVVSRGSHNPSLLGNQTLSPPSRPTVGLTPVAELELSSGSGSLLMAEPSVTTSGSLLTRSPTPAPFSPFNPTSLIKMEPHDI
Sequence of ETV5 (P41161 whole entry): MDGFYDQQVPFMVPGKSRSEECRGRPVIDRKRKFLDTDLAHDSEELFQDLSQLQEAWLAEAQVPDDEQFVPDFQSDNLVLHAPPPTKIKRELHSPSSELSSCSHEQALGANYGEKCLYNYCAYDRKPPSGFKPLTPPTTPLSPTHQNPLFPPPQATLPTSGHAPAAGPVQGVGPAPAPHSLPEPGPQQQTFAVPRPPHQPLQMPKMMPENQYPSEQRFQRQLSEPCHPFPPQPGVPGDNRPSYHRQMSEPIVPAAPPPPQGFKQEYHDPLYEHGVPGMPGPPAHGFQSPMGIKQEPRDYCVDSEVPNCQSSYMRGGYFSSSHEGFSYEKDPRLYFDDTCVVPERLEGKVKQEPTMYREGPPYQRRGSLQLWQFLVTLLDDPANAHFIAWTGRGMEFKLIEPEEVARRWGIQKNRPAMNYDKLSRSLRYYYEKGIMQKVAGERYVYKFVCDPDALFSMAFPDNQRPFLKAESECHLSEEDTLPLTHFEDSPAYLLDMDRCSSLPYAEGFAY
Sequence of ETV1 (P50549 whole entry): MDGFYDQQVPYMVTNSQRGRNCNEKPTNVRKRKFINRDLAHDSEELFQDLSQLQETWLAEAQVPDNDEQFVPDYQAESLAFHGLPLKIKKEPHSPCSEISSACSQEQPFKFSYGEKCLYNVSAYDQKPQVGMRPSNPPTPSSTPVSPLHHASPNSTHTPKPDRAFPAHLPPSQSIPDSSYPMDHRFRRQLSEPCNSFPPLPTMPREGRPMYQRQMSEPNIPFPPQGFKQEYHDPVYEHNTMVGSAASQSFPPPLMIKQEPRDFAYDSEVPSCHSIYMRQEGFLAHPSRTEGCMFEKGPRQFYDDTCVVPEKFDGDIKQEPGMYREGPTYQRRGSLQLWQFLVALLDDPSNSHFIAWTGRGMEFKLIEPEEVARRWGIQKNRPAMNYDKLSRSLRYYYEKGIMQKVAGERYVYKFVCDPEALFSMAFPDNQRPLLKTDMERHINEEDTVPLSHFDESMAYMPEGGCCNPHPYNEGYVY

Sequence: GAATTG
- binding signal (FLI1): 1.15 fold enrichment (6-mer frequency, TF over GST control)
- binding signal (ELK1): 1.12 fold enrichment (6-mer frequency, TF over GST control)
- binding signal (GABPA): 1.09 fold enrichment (6-mer frequency, TF over GST control)
- binding signal (ERG): 1.1 fold enrichment (6-mer frequency, TF over GST control)
- binding signal (ELF1): 1.11 fold enrichment (6-mer frequency, TF over GST control)
- binding signal (EHF): 1.12 fold enrichment (6-mer frequency, TF over GST control)
- binding signal (SPI1): 1.17 fold enrichment (6-mer frequency, TF over GST control)
- binding signal (SPIB): 1.21 fold enrichment (6-mer frequency, TF over GST control)
- binding signal (ELK3): 1.21 fold enrichment (6-mer frequency, TF over GST control)
- binding signal (FEV): 1.11 fold enrichment (6-mer frequency, TF over GST control)
- binding signal (ETV5): 1.18 fold enrichment (6-mer frequency, TF over GST control)
- binding signal (HSF1): 1.06 fold enrichment (6-mer frequency, TF over GST control)
- binding signal (ELF4): 1.11 fold enrichment (6-mer frequency, TF over GST control)
- binding signal (ELK4): 1.04 fold enrichment (6-mer frequency, TF over GST control)
- binding signal (ELF3): 1.17 fold enrichment (6-mer frequency, TF over GST control)
- binding signal (ETV1): 1.15 fold enrichment (6-mer frequency, TF over GST control)
